The list is not random: actives were taken first. Their share in the collection is about 2.5%.
Cruzain Triton: blocks cruzain activity in presence of Triton detergent; P25779; purified cruzain, Z-FR-AMC fluorescence, 0.01% Triton; Potency, µM, without a hit: max response, negative = inhibition, hits mostly inhibitors; 200,000 compounds, 0.43% hits; AID 1478;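 also: plate controls were neutral wells for no effect and buffer without enzyme for full effect; nearly all actives have a fitted effect of over 40% in size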
Target sequence (P25779 123-467 limits assumed): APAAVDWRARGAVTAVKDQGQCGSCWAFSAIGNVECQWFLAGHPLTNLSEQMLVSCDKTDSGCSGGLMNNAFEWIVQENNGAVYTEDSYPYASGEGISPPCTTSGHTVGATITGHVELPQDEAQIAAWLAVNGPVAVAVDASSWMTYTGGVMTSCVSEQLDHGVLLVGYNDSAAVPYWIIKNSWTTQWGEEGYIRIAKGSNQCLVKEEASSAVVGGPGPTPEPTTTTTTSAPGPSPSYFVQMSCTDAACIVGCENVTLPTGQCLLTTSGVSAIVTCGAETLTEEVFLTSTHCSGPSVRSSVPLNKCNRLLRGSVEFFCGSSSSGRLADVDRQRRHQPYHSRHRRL
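Purified cruzain (1.5 nM final) was preincubated with compounds for 15 min at room temperature in 100 mM sodium acetate pH 5.5, 5 mM DTT, 0.01% Triton X-100. Reaction started with 2 uM Z-FR-AMC; AMC fluorescence change over 60 s gave activity.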
Cruzain inh noDet: inhibitors of Trypanosoma cruzi cruzain without detergent | purified cruzain, Z-FR-AMC fluorescence, no detergent | 200,000 compounds, 2.3% hits | Potency, µM, without a hit: max response, negative = inhibition, hits mostly inhibitors;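 also: plate controls were enzyme without inhibitor for no effect and buffer without enzyme for full effect; nearly all actives have a fitted effect of over 40% in size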
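Purified cruzain at 1.5 nM, pre-incubated 15 min with compound at room temperature in 100 mM sodium acetate pH 5.5, 5 mM DTT, 0.00005% Triton X-100. Reaction started with 2 uM Z-FR-AMC; AMC fluorescence increase over 60 s gives rate.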
Starred values were filed as active, the others as inactive; ? = inconclusive; ! = repeats disagree. Calls follow the shape of the dose curve; as a rule, active = well fitted curve in the direction sought with a large enough effect; inconclusive = small, poorly fitted or top-dose-only effect, or another doubt; inactive = no such curve, though single readings can be large; an effect the other way counts as inactive or inconclusive. Potency is read from the fitted curve at half-maximal effect.

SMILES	Cruzain Triton	Cruzain inh noDet
CCn1c(NC(=O)C2CCCCC2)nc2ccccc21	-4%	-25%
O=C(Cc1ccccc1)Nc1ccc(N2CCCC2)cc1	?	13µM*
Cc1cc(C)cc(Nc2nc(-c3ccc(S(=O)(=O)N4CCCC4)cc3)cs2)c1	-2%	16µM*
c1ccc2c(c1)ccc1cc3c(ccc4ccccc43)cc12	4%	-10%
CN(C)c1ccc(-c2nc3ccc(Cl)cn3c2Nc2ccc3c(c2)OCCO3)cc1	5%	20%
COc1cc2c(cc1OC)n(Cc1cccc(C(F)(F)F)c1)c(=O)n1nc(-c3ccccc3)nc21	2%	8%
COc1cccc(OC)c1C(=O)NC(=S)Nc1ccc2c(c1)Cc1ccccc1-2	-24%	16µM*
Cc1cccn2c(=O)cc(COc3cccc(NC(=O)c4ccccc4F)c3)nc12	4%	4%
CCOC(=O)c1ccc(NC(=O)c2c(NCc3sccc3C)sc3c2CCC(C)C3)cc1 (centres undefined)	-12%	1%
COc1ccc([N+](=O)[O-])cc1NC(=O)CC(c1ccccc1)c1ccccc1	-3%	25µM*
CCc1cccc(NC(=O)C(Cc2ccccc2)NS(=O)(=O)c2cccs2)c1 (centres undefined)	-10%	3%
Cc1nc(CC(=O)Nc2ccc(C)c(C)c2)cs1	-4%	-11%
CCc1ccc(S(=O)(=O)c2cn(Cc3ccccc3F)c3cc(OC)c(OC)cc3c2=O)cc1	-2%	?
CCc1nc2nc(C)c(NS(=O)(=O)c3ccc(C)cc3)c(=O)n2[nH]1	-1%	6%
Nc1cccc(-c2nc3ccc(N)cc3s2)c1	-22%	-1%
Cc1nn(Cc2ccccc2Cl)c2sc(C(=O)NC(C)(C)C)cc12	-6%	16%
COc1ccc(-n2c(SCC(=O)Nc3sc4c(c3C#N)CCCC4)nnc2-c2ccccc2OC)cc1	-2%	25µM*
c1ccc(-c2ccc(N3CCCC4(CCNCC4)C3)cc2)cc1	-3%	32µM*
CSc1nc(C)c(C(=O)Nc2ccccc2)c(C)c1C#N	0%	-2%
O=C(Nc1cc2c(cc1C(=O)c1ccccc1Br)OCCO2)c1cccc(Cl)c1	1%	-1%
COc1ccc(-c2nc3ccccc3n3c(-c4cccc(C)c4)c4c(=O)n(C)c(=O)n(C)c4c23)cc1OC	-3%	1%
CCOC(=O)CNC(=O)O[C@@H]1C(=O)c2cc(OC)ccc2O[C@H]1c1ccc(OC)c(Br)c1	-1%	-2%
COc1ccc(Cl)cc1N(CC(=O)N/N=C/c1ccc(OC(C)C)cc1)S(=O)(=O)c1ccc(C)c([N+](=O)[O-])c1	-2%	5µM*
COc1cccc(NC(=O)CSc2nc(-c3ccccc3Cl)nc3c2Cc2c(CO)cnc(C)c2O3)c1	-2%	-3%
Cc1ccc(C(NC(=O)/C=C\c2ccc3c(c2)OCO3)C(=O)Nc2ccc3c(c2)OCO3)cc1 (centres undefined)	-3%	32µM*
SMILES	Cruzain Triton	Cruzain inh noDet
CCCN(CCC)S(=O)(=O)c1ccc(C(=O)Nc2cccc(-c3nc4ccccc4[nH]3)c2)cc1	-1%	7.9µM*
CCOc1ccc(-c2cc(NC(=O)Nc3cccc(C(C)=O)c3)c(C(=O)OC)s2)cc1	-2%	20%
O=S(=O)(c1ccccc1)c1nc(-c2ccco2)oc1NCCN1CCOCC1	-4%	-1%
Cc1sc(N/N=C/C=C/c2ccccc2)nc1-c1ccccc1	0%	7.9µM*
COc1ccc(-n2c(=S)[nH]c3cc(C(=O)Nc4ccc(OC)c(OC)c4)ccc3c2=O)cc1	3%	-2%
COc1cc2c(cc1O)CCC1C2CC[C@]2(C)[C@@H](O)CC[C@@H]12 (some centres undefined)	2%	3%
CCOc1ccc(CNC(=O)c2ccc3c(c2)c(C)c(C)n3Cc2ccccc2)cc1OC	0%	-27%
Cc1cccc(/C=C2\CS/C(=C\c3cccc(C)c3)C2=O)c1	-2%	25µM*
CCCCN=C1NN=C(c2cc3ccccc3o2)CS1	-9%	7.9µM*
COc1ccc(OC)c(CNC(=O)c2nn(C)c3c2CSc2ccccc2-3)c1	3%	-4%
Cc1cc(C)cc(C(=O)NC(=S)Nc2ccc(-c3cc4ccccc4oc3=O)cc2)c1	-1%	10µM*
Cc1ccc(N2CC(NC(=O)c3cccc(Cl)c3)CC2=O)cc1C (centres undefined)	-3%	-15%
CCC(C)(C)C1CCc2c(sc(NC(=O)c3cccs3)c2C(N)=O)C1 (centres undefined)	-2%	?
Cc1ccc(-c2nnc(Nc3cccc(Cl)c3)c3ccccc23)cc1S(=O)(=O)N1CCCCC1	-2%	7.9µM*
c1ccc(Nc2nc(N3CCCC3)nc(N3CCCC3)n2)cc1	-11%	-15%
O=C(CSc1nc2ccccc2o1)Nc1nc2ccc(Br)cc2s1	1%	10µM*
Cc1c(C(=O)OCc2ccccc2)[nH]c2c1C(=O)CC(c1ccc(C(C)(C)C)cc1)C2 (centres undefined)	-2%	-9%
CCCc1nc(NC(C)=O)c(C#N)c(-c2ccco2)c1CC	-3%	11%
CCOC(=O)/C=c1\s/c(=C\c2ccc(C)cc2)c(=O)n1CC(=O)NCc1ccco1	-1%	16µM*
COc1cc(OC)c(NC(=O)c2c3c(nc4ccccc24)C(=O)N(C2CCCCC2)C3)cc1Cl	-3%	7%
Cc1cc(C)c2nc(NNC(=O)c3cc(-c4cccs4)nc4ccccc34)sc2c1	2%	?
O=C(Nc1nc(-c2ccccc2)c(-c2ccccc2)s1)c1ccc(S(=O)(=O)N2CCCC2)cc1	6%	?
COc1ccc(CCNC(=O)c2ccc3c(c2)c(C)c(C)n3Cc2ccccc2)c(OC)c1OC	0%	?
COc1cccc(C(=O)Nc2cccc(OCc3cc(=O)n4cc(C)ccc4n3)c2)c1	4%	-2%
O=C(NCCc1nc2ccccc2[nH]1)c1ccco1	-24%	13µM*
SMILES	Cruzain Triton	Cruzain inh noDet
Cc1nn(Cc2c(Cl)cccc2Cl)c(C)c1NC(=O)c1sc2ccccc2c1Cl	-6%	-3%
O=C(Nc1c(C(=O)N2CCN(c3ccccc3)CC2)oc2ccccc12)c1ccco1	-6%	6%
COCCCn1c(=N)c(C(=O)NC2CCCC2)cc2c(=O)n3cccc(C)c3nc21	-10%	?
O=c1cc(CN2CCN(Cc3ccccc3)CC2)c2cc(Cl)ccc2o1	-4%	-8%
Cc1noc(C)c1-c1ccc2ncnc(N3CCOCC3)c2c1	-3%	-4%
CCCCCCOC(=O)C1(O)CC2OC1(C)n1c3ccccc3c3c4c(c5c6ccccc6n2c5c31)C(=O)NC4 (centres undefined)	3%	-16%
c1cc2c3c(cccc3c1)NC1(CCCCCC1)N2	-1%	13µM*
O=C(NCCc1ccccc1)C1CCN(S(=O)(=O)c2cccc3nsnc23)CC1	2%	-6%
CCc1ccccc1NC(=O)Cn1nc(N2CCN(c3ccccc3OC)CC2)ccc1=O	-2%	?
CCOc1ccc2nc(N3CCCC(C(=O)NCCc4ccc(C)cc4)C3)sc2c1 (centres undefined)	0%	-17%
O=C(CSc1ccccc1)N1CCc2c([nH]c3ccccc23)C1c1ccc(Cl)cc1 (centres undefined)	2%	13µM*
CC(C)CC(=O)Nc1nc2nc(-c3ccccc3)cc(=O)n2[nH]1	0%	-14%
COc1ccc(Br)cc1-c1noc(-c2ccccc2F)n1	-4%	-11%
COc1ccc(-c2csc(NC(=O)c3nc(-c4ccccc4)oc3C)n2)cc1	5%	7.9µM*
Cc1nc2nc(SCC(=O)NC(C)c3ccccc3)nn2c(C)c1Cc1c(F)cccc1Cl (centres undefined)	-9%	?
COc1ccc(CCNC(=O)c2c(C)nn(-c3ccc(F)cc3)c2-n2cccc2)cc1OC	-5%	?
O=c1c2ccccc2nc(SCc2ccc([N+](=O)[O-])cc2)n1-c1ccc(Cl)cc1	-2%	13µM*

Compound activity (PubChem)
